In PubChem BioAssay (EPA / NIEHS):
“And” between values parts separate entries of the source, which are not always exact repeats. Equal entries are not always repeated. Inconclusive results are not listed. The source made the active and inactive calls. The calls were made as follows: active = hit-call score of the fitted dose curve at least 0.9, where 1 is the maximum; inconclusive = response in the unintended direction; inactive = score below 0.9.

molecular target: human MET Proto-Oncogene, Receptor Tyrosine Kinase (MET), MET (gene 4233) (UniProt P08581); test: NVS_ENZ_hMet: NovaScreen (NVS) Enzymatic Assay for human MET Proto-Oncogene, Receptor Tyrosine Kinase (MET) (AID 2283180)
Sequence (P08581 whole entry, looked up): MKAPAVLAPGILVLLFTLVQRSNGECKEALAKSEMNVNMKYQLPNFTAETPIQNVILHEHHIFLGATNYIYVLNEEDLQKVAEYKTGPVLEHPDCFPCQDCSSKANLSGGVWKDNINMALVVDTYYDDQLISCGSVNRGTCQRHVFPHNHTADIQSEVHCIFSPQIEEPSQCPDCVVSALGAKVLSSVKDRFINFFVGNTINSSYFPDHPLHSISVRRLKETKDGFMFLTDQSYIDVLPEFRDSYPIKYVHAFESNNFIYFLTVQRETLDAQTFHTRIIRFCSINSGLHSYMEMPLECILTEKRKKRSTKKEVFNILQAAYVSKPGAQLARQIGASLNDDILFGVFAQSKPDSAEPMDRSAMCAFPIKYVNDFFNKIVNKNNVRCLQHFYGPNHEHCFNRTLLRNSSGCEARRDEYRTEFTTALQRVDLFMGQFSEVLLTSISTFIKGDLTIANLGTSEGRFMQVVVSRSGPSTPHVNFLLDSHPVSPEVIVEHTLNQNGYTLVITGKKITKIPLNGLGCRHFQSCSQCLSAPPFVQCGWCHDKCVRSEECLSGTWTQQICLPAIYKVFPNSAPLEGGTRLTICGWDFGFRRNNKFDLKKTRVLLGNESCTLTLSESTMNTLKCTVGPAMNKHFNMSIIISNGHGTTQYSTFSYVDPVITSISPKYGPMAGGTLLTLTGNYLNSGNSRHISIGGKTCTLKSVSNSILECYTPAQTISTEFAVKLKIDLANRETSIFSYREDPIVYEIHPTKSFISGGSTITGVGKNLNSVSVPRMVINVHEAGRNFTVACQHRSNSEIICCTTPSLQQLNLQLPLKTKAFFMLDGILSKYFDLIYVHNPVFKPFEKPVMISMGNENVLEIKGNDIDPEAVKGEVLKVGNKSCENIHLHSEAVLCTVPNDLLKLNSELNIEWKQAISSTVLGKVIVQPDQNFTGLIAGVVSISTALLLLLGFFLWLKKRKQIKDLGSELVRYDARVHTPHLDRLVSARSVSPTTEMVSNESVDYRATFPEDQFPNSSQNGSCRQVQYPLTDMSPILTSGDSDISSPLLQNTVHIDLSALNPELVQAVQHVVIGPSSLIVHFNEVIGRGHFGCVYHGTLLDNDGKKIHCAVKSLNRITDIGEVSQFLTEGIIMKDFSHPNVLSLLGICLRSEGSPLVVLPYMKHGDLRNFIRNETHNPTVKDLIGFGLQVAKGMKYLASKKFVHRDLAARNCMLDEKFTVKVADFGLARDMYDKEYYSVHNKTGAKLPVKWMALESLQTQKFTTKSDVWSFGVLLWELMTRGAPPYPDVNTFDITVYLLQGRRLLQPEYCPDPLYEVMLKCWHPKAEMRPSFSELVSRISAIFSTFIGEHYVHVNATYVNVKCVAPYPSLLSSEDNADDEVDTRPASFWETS
Experimental: NVS_ENZ_hMet is a biochemical, single-readout assay that uses extracted gene-proteins in a cell-free assay. Measurements were taken 1 hour after chemical dosing in a 384-well plate.NVS_ENZ_hMet is one of one assay component(s) measured or calculated from the NVS_ENZ_hMet assay. It is designed to make measurements of enzyme activity, a form of enzyme reporter, as detected with fluorescence intensity signals by Fluorescence and electrophoretic mobility shift technology.Data from the assay component NVS_ENZ_hMet was analyzed into 1 assay endpoint. This assay endpoint, NVS_ENZ_hMet, was analyzed in the positive analysis fitting direction relative to DMSO as the negative control and baseline of activity. Using a type of enzyme reporter, loss-of-signal activity can be used to understand changes in the enzymatic activity as they relate to the gene MET. Furthermore, this assay endpoint can be referred to as a primary readout, because this assay has produced multiple assay endpoints where this one serves a enzymatic activity function. To generalize the intended target to other relatable targets, this assay endpoint is annotated to the kinase intended target family, where the subfamily is receptor tyrosine kinase.
Binding assays used specific radioligands (tritiated, iodinated) with non-radioactive competitive displacement ligands in agonist or antagonist protocols (as indicated) and various reference compounds and inhibitors to titrate specific binding to receptors and transporters. Most enzyme assays (CYPs, kinases, phosphatases, proteases, HDACs) used recombinant protein and specific substrates (fluorescence mostly, some colorimetric and radioactive) and inhibitors, followed by a biochemical separation of substrate and product. All assays for the biochemical HTS were initially run in duplicate at a single concentration (10 uM for CYP450 assays and 25 uM for all others). Assay-chemical combinations meeting a pre-defined threshold (e.g., 30% inhibition and other criteria defined below) were then run in singleton concentration-response format with maximum concentration of 20 uM for CYPs and 50 uM for all others. Each assay was run with positive and negative controls, and concurrent controls on every plate. The follow-up (secondary) screen tested active chemical-pairs in concentration series, as well as a few additional assays not tested in the primary screen, some selected negative inactives, and several cases re-run in the concentration series for confirmatory purposes.

Row | SMILES | outcome | AC50
1 | NCCO | inactive | –
2 | O=C(O)c1cc(N=Nc2ccc(S(=O)(=O)Nc3ccccn3)cc2)ccc1O | inactive | –
3 | O=C(O)c1cccc(Oc2ccccc2)c1 | inactive | –
4 | O=c1[nH]cnc2c1ncn2[C@H]1CC[C@@H](CO)O1 | inactive | –
5 | Nc1ccccc1N | – | 32.2 µM (active)
6 | CCCC(CCC)C(=O)O | inactive | –
7 | Fc1ccccc1[C@@H](F)COC1CCC(Nc2ncnc3[nH]ncc23)CC1 (stereo not given in full) | inactive | –
8 | COCC(C)OCC(C)O (stereo not given) | inactive | –
9 | COc1cc(C(=O)NC2CCN(C)CC2)ccc1Nc1ncc2c(n1)N(C1CCCC1)CC(F)(F)C(=O)N2C | inactive | –
10 | CC/C(=C(\c1ccccc1)c1ccc(OCCN(C)C)cc1)c1ccccc1 | inactive | –
11 | FC(F)(F)C(F)(F)C(F)(F)C(F)(F)C(F)(F)C(F)(F)CCI | inactive | –
12 | Cc1ccc(N)cc1O | inactive | –
13 | CCN(CC)C(=O)c1cc(S(=O)(=O)Cc2ccccc2)c(N2CCC(c3ccccc3)CC2)cc1N(CC)CCN(C)C | inactive | –
14 | c1ccc2ccccc2c1 | inactive | –
15 | CCCOC(=O)c1cc(O)c(O)c(O)c1 | inactive | –
16 | O=C(c1ccccc1)c1ccccc1 | inactive | –
17 | S=C([S-])NCCNC(=S)[S-].[Mn+2] | – | 20.5 µM (active)
18 | O=C(Oc1ccccc1)c1cccc(C(=O)Oc2ccccc2)c1 | inactive | –
19 | Cc1nc(-c2ccccn2)ncc1C(=O)Nn1cc(C)c2cc(F)ccc21 | inactive | –
20 | O=C(O)c1ccc2c(c1)nc(C(=O)NC1CCN(C3CC3)CC1)n2Cc1cc(-c2ccc(Cl)s2)on1 | inactive | –

Row | SMILES | outcome | AC50
21 | CCCCCCCCCCCCCCOS(=O)(=O)O | – | 18.5 µM (active)
22 | S=C(S)NCCNC(=S)S.[Mn+2].[S-]C([S-])=NCCN=C([S-])[S-].[Zn+2] | – | 11 µM (active) and 4.32 µM (active) and 18.9 µM (active)
23 | N#CCCCCC#N | inactive | –
24 | O=C(NO)C1(NS(=O)(=O)c2ccc(Oc3ccc(F)cc3)cc2)CCOCC1 | inactive | –
25 | CC(=O)Oc1ccccc1C(=O)O | inactive | –
26 | Cc1ncc([C@@H](CCCCCCc2ccc3c(n2)NCCC3)CC(=O)O)cn1 | inactive | –
27 | N[C@@H](Cc1cc(I)c(Oc2ccc(O)c(I)c2)c(I)c1)C(=O)O | inactive | –
28 | CCOCCOCCO | inactive | –
29 | CC(O)CO (stereo not given) | inactive | –
30 | CC(C)CCCCCCc1ccc(O)cc1 | inactive | –
31 | O=C1NC(=O)C(c2ccccc2)(c2ccccc2)N1 | inactive | –
32 | CCc1nc(N)nc(N)c1-c1ccc(Cl)cc1 | inactive | –
33 | COc1ccc(S(=O)(=O)N2C(=O)[C@@](c3ccccc3OC)(N3C[C@H](O)C[C@H]3C(=O)N(C)C)c3cc(Cl)ccc32)c(OC)c1 | inactive | –
34 | CC(C)=CCC/C(C)=C/CO | inactive | –
35 | OCC(CO)n1cnc(-c2ccc(F)cc2)c1-c1ccnc(Oc2ccccc2)n1 | inactive | –
36 | CCCCc1ccc2c(n1)[C@@H](c1ccc(OC)cc1C[C@H](C)C(=O)O)[C@H](C(=O)O)[C@H]2c1ccc2c(c1)OCO2 | inactive | –
37 | O=C(O)Cc1cc(I)c(Oc2cc(I)c(O)c(I)c2)c(I)c1 | – | 26.7 µM (active)
38 | CCN(CC)CCNc1ccc(CNC=O)c2sc3ccc(OC)cc3c(=O)c12 | inactive | –
39 | COc1ccc(OC(F)(F)F)cc1CN[C@H]1CCCN[C@H]1c1ccccc1 | inactive | –
40 | CNS(=O)(=O)c1cc(C(=O)N2CCC(CCN3C4CCC3CC(n3c(C)nc5ccccc53)C4)(c3cccc(F)c3)CC2)c(Cl)cc1F (stereo not given) | inactive | –
